Tests used:
[1] = system: Botulinum neurotoxin type F light chain protease (Clostridium botulinum); test: Botulinum neurotoxin type F light chain protease inhibition, multiplex microsphere flow cytometry, validation set (AID 588459); conditions: multiplex microsphere protease substrate cleavage assay, at 10 µM, stronger effect = higher value
[2] = molecular target: Botulinum neurotoxin type A (Clostridium botulinum) (UniProt P0DPI0); test: BoNT/A light chain protease inhibitors, biochemical, multiplex microsphere flow cytometry, validation set (AID 588460); conditions: at 10 µM, stronger effect = higher value
[3] = molecular target: Lethal factor (Bacillus anthracis) (UniProt P15917); test: Lethal factor protease inhibitors, Bacillus anthracis, multiplex microsphere cleavage assay, validation set (AID 588461); conditions: flow cytometry, at 10 µM, stronger effect = higher value

Measured: inhibition

Lethal factor (Bacillus anthracis), sequence (P15917 whole entry, looked up): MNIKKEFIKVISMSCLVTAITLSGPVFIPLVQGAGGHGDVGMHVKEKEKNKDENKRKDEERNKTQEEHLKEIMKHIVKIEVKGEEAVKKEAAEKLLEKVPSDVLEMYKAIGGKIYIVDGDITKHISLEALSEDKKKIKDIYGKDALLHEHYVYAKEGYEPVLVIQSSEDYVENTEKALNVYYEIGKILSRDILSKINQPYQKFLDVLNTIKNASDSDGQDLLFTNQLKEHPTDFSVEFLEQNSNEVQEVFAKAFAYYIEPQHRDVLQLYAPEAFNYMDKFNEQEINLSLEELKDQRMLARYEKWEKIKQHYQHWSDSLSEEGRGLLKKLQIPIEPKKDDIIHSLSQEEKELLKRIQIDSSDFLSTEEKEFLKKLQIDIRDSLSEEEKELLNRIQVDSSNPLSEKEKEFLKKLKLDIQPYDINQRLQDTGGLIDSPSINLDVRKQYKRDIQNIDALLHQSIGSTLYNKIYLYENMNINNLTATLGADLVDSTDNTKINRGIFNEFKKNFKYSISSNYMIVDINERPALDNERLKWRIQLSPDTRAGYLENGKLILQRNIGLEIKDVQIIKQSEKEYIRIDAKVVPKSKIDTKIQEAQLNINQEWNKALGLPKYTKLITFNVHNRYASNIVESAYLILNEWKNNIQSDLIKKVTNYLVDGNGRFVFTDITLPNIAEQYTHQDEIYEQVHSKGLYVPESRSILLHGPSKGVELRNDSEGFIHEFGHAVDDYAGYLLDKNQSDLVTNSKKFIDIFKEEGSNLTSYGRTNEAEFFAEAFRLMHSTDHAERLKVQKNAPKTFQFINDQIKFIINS
Botulinum neurotoxin type A (Clostridium botulinum), sequence (P0DPI0 whole entry, looked up): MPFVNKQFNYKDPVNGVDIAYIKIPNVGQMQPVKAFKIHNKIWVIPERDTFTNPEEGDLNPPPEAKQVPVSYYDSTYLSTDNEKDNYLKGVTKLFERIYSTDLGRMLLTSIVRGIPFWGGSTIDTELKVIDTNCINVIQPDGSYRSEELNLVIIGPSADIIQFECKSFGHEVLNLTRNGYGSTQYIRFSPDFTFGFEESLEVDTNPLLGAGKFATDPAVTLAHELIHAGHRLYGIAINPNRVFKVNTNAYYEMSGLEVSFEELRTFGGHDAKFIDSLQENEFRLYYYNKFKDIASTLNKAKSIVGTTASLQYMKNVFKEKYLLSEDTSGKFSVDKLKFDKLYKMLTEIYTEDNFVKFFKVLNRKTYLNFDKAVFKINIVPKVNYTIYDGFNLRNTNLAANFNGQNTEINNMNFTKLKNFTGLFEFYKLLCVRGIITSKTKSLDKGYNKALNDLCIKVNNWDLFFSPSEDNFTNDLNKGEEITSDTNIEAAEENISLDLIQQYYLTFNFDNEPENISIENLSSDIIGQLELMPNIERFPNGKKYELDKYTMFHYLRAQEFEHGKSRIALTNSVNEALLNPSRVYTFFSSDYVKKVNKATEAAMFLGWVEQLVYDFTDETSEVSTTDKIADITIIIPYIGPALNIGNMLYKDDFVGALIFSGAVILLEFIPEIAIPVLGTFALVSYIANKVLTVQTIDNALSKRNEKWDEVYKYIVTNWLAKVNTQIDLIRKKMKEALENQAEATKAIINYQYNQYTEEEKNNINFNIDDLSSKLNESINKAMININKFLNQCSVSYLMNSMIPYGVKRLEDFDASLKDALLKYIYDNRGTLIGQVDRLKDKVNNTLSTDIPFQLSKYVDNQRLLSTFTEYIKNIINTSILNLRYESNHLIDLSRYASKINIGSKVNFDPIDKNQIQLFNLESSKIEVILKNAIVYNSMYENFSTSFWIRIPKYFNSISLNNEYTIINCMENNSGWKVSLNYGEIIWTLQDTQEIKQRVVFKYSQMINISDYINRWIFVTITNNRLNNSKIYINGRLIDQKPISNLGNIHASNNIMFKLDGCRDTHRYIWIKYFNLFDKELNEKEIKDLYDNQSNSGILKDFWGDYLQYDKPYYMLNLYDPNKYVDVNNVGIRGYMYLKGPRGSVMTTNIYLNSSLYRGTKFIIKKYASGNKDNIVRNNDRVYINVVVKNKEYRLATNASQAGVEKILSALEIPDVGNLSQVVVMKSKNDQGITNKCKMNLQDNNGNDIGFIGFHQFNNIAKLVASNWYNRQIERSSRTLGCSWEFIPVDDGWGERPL

CCCCCCC(=O)N(O)C1CC(=O)N(Cc2ccccc2)C1=O (centres undefined)
inactive: [1] 0.4% | [2] -0.7% | [3] 3.7%

Cc1ccc(C(=O)Nc2ccccc2C(=O)NC(C(=O)O)C(C)C)cc1 (centres undefined)
inactive: [1] 4.4% | [2] 0.5% | [3] -2%

COc1ccc(-c2nc(NC(C)=O)sc2-c2ccc(OC)cc2)cc1
inactive: [1] 3% | [2] 1% | [3] 2.3%

CC[C@]1(O)C[C@@H]2CN(CCc3c([nH]c4ccccc34)[C@@](C(=O)OC)(c3cc4c(cc3OC)N(C)[C@H]3[C@@](O)(C(=O)OC)[C@H](OC(C)=O)[C@]5(CC)C=CCN6CC[C@]43[C@@H]65)C2)C1
inactive: [1] 16.1% | [2] 3.4% | [3] -0.3%

Cc1ccc2[nH]c3c(=O)n(CCc4cnc[nH]4)cnc3c2c1
inactive: [1] -6.6% | [2] -0.7% | [3] -10.5%

O=C(Oc1cccccc1=O)c1ccccc1
inactive: [1] 1.1% | [2] -1.5% | [3] 0.9%

Cc1nc2sccn2c(=O)c1CCN1CCC(=C(c2ccc(F)cc2)c2ccc(F)cc2)CC1
inactive: [1] -6% | [2] -0.2% | [3] -7.2%

Nc1cnn(C2OC(CO)C(O)C2O)c(=O)n1 (centres undefined)
inactive: [1] 0.5% | [2] 0% | [3] -3.7%

COc1ccc(C2NC(=O)c3ccccc3O2)c(OC)c1OC (centres undefined)
inactive: [1] -2.1% | [2] -0.5% | [3] 2.9%

COc1cccc(CC2CC(=O)N(c3ccc4c(C)cc(=O)oc4c3)C2=O)c1 (centres undefined)
inactive: [1] 3.1% | [2] -0.1% | [3] 4.1%

COc1ccc(CNCCC(c2ccc(F)cc2)c2ccc(OC(C)C)cc2)cc1OC (centres undefined)
inactive: [1] -0.6% | [2] -2% | [3] 8.2%

CCN(CC)C1=C(Cl)C(=O)C(Cl)C12OCCO2 (centres undefined)
inactive: [1] 1% | [2] 0.6% | [3] -1%

COc1ccc(NC(=O)N2CCCCC2c2cccnc2)cc1 (centres undefined)
inactive: [1] 2.7% | [2] 0.7% | [3] -0.9%

COc1ccc2nc(C)cc(Nc3ccccc3O)c2c1
inactive: [1] 1% | [2] 1% | [3] -1.4%

COc1cc2cc(C(=O)O)[nH]c2c(OC)c1OC
inactive: [1] 0.5% | [2] -0.4% | [3] -3.8%

Cc1cc(C(C)(C)C)c(O)c(C)c1CC1=NCCN1
inactive: [1] 0.7% | [2] -1.1% | [3] 3.7%

COc1cc(C(=O)OCCn2c(=O)c3c(ncn3CCN(C)C)n(C)c2=O)cc(OC)c1OC
inactive: [1] 5.1% | [2] 2.5% | [3] -3.1%

CC(C)COCC(CN(Cc1ccccc1)c1ccccc1)N1CCCC1 (centres undefined)
inactive: [1] 1.2% | [2] -1.8% | [3] -2%

NC(N)=N/N=C/c1ccc(OS(=O)(=O)c2ccccc2)cc1
inactive: [1] -5.1% | [2] -1.5% | [3] -1.4%

C=C(C)C(=O)Nc1ccc(NC(C)C)cc1
inactive: [1] 0.4% | [2] -0.8% | [3] 5.7%

COc1cc(CNc2nnnn2C)ccc1OCc1ccc(F)cc1Cl
inactive: [1] -4.9% | [2] -0.5% | [3] -1.3%

COc1ccc(-c2cc(C(=O)N3CCOCC3)c3cc(C)ccc3n2)cc1
inactive: [1] -8.2% | [2] -2.6% | [3] 2.3%

CC1(C)CC(O)(CNCc2ccc3c(c2)OCO3)CCO1 (centres undefined)
inactive: [1] -3.2% | [2] -0.9% | [3] 1.2%

COc1ccc(NC(=O)C2OC3OC(C)(C)OC3C3OC(C)(C)OC23)cc1 (centres undefined)
inactive: [1] -1.2% | [2] 1.3% | [3] -5.4%

COc1cc2c(cc1OC)C(c1cc(OC)c(OC)c(OC)c1)NCC2 (centres undefined)
inactive: [1] 2.3% | [2] -0.2% | [3] 6.9%

OCC(O)CN1CCN(c2ccccc2)CC1 (centres undefined)
inactive: [1] 1.1% | [2] 0.8% | [3] -2.7%

N#C/C(=C\c1ccc(O)c(O)c1)C(=O)NCCCc1ccccc1
inactive: [1] 1.8% | [2] 1.2% | [3] -2.8%

O=C(COc1ccc2ccc(=O)oc2c1)c1ccccc1
inactive: [1] -5.2% | [2] -1.1% | [3] 1%

COc1ccccc1OCC(O)COC(N)=O (centres undefined)
inactive: [1] -3.8% | [2] -1.3% | [3] -6.8%

C[C@]12CC[C@@H]3c4ccc(O)cc4[C@@H](O)C[C@H]3[C@@H]1CC[C@@H]2O
inactive: [1] 3.3% | [2] -0.4% | [3] 0.8%

CC1(C)CC(=O)C(C2=NC(C)(C)Cc3ccccc32)=C(O)C1
inactive: [1] 0% | [2] 0.9% | [3] -0.4%

CC(C)CC(NC(=O)c1cccc(Cl)c1)C(=O)O (centres undefined)
inactive: [1] -4.2% | [2] -2.6% | [3] 0.4%

COc1ccc(C(=O)[C@H]2[C@H]3C(=O)N(c4ccccc4)C(=O)[C@H]3C3C=CC=NN32)cc1 (some centres undefined)
inactive: [1] 1.9% | [2] 4.7% | [3] -5.1%

COc1ccc2[nH]cc(CCNC(=O)C3CCCNC3=O)c2c1 (centres undefined)
inactive: [1] -3.2% | [2] -1.5% | [3] -5.3%

COc1cccc(-n2cc(CNCc3c(C(=O)N(C)C)nc4ccc(Cl)cn34)cn2)c1
inactive: [1] 1.3% | [2] -0.7% | [3] 7.5%

C[N+](C)(C)CCCCCCCCCC[N+](C)(C)C
inactive: [1] -0.3% | [2] -0.8% | [3] -5.3%

CC(=O)N1CC2(C)CN(C(C)=O)CC(C)(C1)C2
inactive: [1] -2.3% | [2] -1.6% | [3] 7.3%

COc1ccc(OCc2cccc(C(=O)NN)c2)cc1
inactive: [1] 0.1% | [2] 1.2% | [3] -6.1%

COc1ccc(C(=O)Nc2ccc(OC)c([N+](=O)[O-])c2)cc1Br
inactive: [1] 1.7% | [2] -0.3% | [3] 8.3%

COc1ccc(C(=O)/C=C/c2cc(C(=O)O)cc3c2OCOC3)c(O)c1
inactive: [1] 1.3% | [2] -0.8% | [3] 4.4%

CCC[C@@H]1C[C@@H](C(=O)N[C@H]([C@@H](C)O)[C@H]2O[C@H](SC)[C@H](O)[C@@H](O)C2O)N(C)C1 (some centres undefined)
inactive: [1] 3.2% | [2] -1.6% | [3] 0.6%

Nc1nnc(CSCc2ccc(Cl)cc2Cl)s1
inactive: [1] 0.7% | [2] -0.6% | [3] 6.8%

Cn1cc(C2N3CC4(C)CN2CC(C)(C3)C4=O)c2ccccc21 (centres undefined)
inactive: [1] 1% | [2] 1.7% | [3] -10.2%

Cc1nc(NCc2ccco2)c(C#N)c2c1COC(C)(C)C2
inactive: [1] 1% | [2] -1.2% | [3] -0.5%

O=c1n(CCCN2CCN(c3cccc(Cl)c3)CC2)nc2ccccn12
inactive: [1] -5.2% | [2] -0.2% | [3] -1.3%

COc1cc2c(cc1OC)C(c1ccccc1)=NCC2
inactive: [1] 0.6% | [2] 0.8% | [3] 7%

CC(=O)NC1C(OCc2ccccc2)OC(COC(C)=O)C(OC(C)=O)C1OC(C)=O (centres undefined)
inactive: [1] -1.4% | [2] -1.9% | [3] -2.2%

Cc1cc(O)c(C(=O)Cc2csc(C)n2)c(O)c1
inactive: [1] -5.7% | [2] -2.4% | [3] 0.7%

CC(C)C12CN3CC(C(C)C)(CN(C1)C31C(=O)Nc3ccccc31)C2=O (centres undefined)
inactive: [1] 0.1% | [2] 0.7% | [3] 9%

COc1cc(C(=O)OCCCN(C)C)cc(OC)c1OC
inactive: [1] -0.2% | [2] -0.5% | [3] 1.8%

CC1(C)O[C@@H]2C[C@H]3[C@@H]4CCC5=CC(=O)C=C[C@]5(C)[C@@]4(F)[C@@H](O)C[C@]3(C)[C@]2(C(=O)CO)O1
inactive: [1] -2.6% | [2] -3.3% | [3] -3.9%

COc1ccccc1OCC(=O)O
inactive: [1] 1% | [2] -0.9% | [3] -1.4%

CC1(C)CC(CC(=O)Nc2nccs2)(c2ccccc2)CCO1 (centres undefined)
inactive: [1] 3.8% | [2] 0.5% | [3] -1.9%

Cc1ccc2c(c1)C(CCN)C(=O)N2Cc1ccccc1 (centres undefined)
inactive: [1] -1% | [2] 0.7% | [3] 6.7%

O=C(CCC(=O)NCCO)NCCO
inactive: [1] 1.2% | [2] 0.4% | [3] 6.9%

O=C(O)CCn1cnc2ccccc2c1=O
inactive: [1] 1.4% | [2] 0.3% | [3] -3.5%

CCN(CC)c1ccc(C2=NNC(=O)CC2C)cc1[N+](=O)[O-] (centres undefined)
inactive: [1] -2.1% | [2] -0.3% | [3] -6.2%

O=C1NCC2=C1C(c1ccccc1)Nc1ccccc1N2 (centres undefined)
inactive: [1] 2.4% | [2] 0.1% | [3] -4.9%

C[N+]12CCCCC1C(COC(=O)c1ccc3c(c1)OCO3)CCC2 (centres undefined)
inactive: [1] 2.1% | [2] 0.2% | [3] -0.7%

COc1cc(CNCCc2ccccc2F)ccc1OCC(=O)N1CCCCC1
inactive: [1] 5.4% | [2] -0.1% | [3] 1%

Cn1nc(-c2ccc(Cl)cc2)nc2c(=O)n(C)c(=O)nc1-2
inactive: [1] -0.5% | [2] 2% | [3] 3.7%

O=c1cc(CN2CCN(c3cccc(Cl)c3)CC2)c2cc(O)c(-c3ccccc3)cc2o1
inactive: [1] -1.3% | [2] -1.5% | [3] -0.5%

O=C1OC(Nc2ccc3c(c2)OCO3)c2ccccc21 (centres undefined)
inactive: [1] 0.9% | [2] -1.8% | [3] -5.7%

Reference: PubChem BioAssay
